Compound activity as filed in PubChem BioAssay.
Sampled rows, rich in hits. Any-hit rate of the full collection: about 21%.
Shiga inhibitor: A qHTS for Small Molecule Inhibitors of Shiga Toxin; Vero cells, Shiga toxin protein synthesis inhibition reporter; inhibition, % at 38.7 µM; 290,000 tested, 9.2% active; in the data active = inhibition mostly above about 28%, no sharp cut-off; inactive = mostly below about 43%
Pf growth 96h: Primary qHTS for delayed death inhibitors of the malarial parasite plastid, 96 hour incubation; AID 504834, 2011; Potency, µM (top dose mostly 28.7 µM), most hits filed as inhibitors; P. falciparum luciferase reporter growth, 96 h; 320,000 tested, 6.9% active
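Delayed-death screen, second-generation endpoint: infected erythrocytes, 2% hematocrit, 0.05% parasitemia final; 96 hours at 37 C, 5% CO2; luciferase detection reagent; luminescence decrease equals reduced growth.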
FBPA Giardia inh: qHTS Assay for Inhibitors of Fructose-1,6-bisphosphate Aldolase from Giardia Lamblia; purified Giardia FBPA; Potency, µM (series often up to 59.6 µM), most hits filed as inhibitors; 290,000 tested, 0.71% active; AID 2451, 2010; also: nearly all actives have a fitted effect of over 55% in size
Target sequence (A8B2U2 whole entry, looked up): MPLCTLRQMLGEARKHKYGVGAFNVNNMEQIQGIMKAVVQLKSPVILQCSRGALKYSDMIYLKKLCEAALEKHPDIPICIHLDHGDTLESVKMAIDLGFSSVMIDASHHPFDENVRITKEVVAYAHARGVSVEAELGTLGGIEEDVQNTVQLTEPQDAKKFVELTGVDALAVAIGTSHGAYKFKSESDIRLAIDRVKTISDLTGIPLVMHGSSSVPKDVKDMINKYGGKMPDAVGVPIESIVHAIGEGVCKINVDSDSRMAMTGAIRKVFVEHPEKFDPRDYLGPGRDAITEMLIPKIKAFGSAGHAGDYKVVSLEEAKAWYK
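40 nM FBPA preincubated 10 min at RT with compound (up to 57.5 uM final), then substrate plus GAPDH/TPI/NAD/arsenate coupling and diaphorase/resazurin added. Fluorescence read after 20 min at RT, 525/598 nm.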
Cycloheximide cs: Cycloheximide Counterscreen for Small Molecule Inhibitors of Shiga Toxin. cell reporter, cycloheximide protein synthesis inhibition counterscreen. max response, %. 300,000 tested, 12% active; in the data active = max response mostly above about 13%, no sharp cut-off; inactive = mostly below about 14%; also: read at 38.3 µM for the half of the compounds with a filed dose
Pf growth 48h: Primary qHTS for delayed death inhibitors of the malarial parasite plastid, 48 hour incubation | P. falciparum luciferase growth in erythrocytes, 48 h | Potency, µM (top dose mostly 28.7 µM), actives largely listed as inhibitors | 310,000 tested, 5.9% active | AID 504832, 2011
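Erythrocytes infected with P. falciparum carrying an integrated firefly luciferase reporter (2% hematocrit, 0.1% parasitemia final) were exposed to compounds in RPMI 1640 with 0.5% Albumax at 37 C, 5% CO2. Growth inhibition was scored as reduced luminescence.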
NS1 function inh: qHTS Assay for Inhibitors of Influenza NS1 Protein Function. Potency, µM (highest dose often 46.1 µM). 270,000 tested, 0.4% active; calls by dose curve; also: actives are rising curves; nearly all actives have a fitted effect of over 50% in size
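Compounds were scored for reversing the slow growth caused by influenza A NS1 in S. cerevisiae, measured by optical density at 600 nm. Assay medium contained 2% galactose at pH 6.0; NS1-free yeast of the same strain were the positive control.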
Large screens that a line does not name were inactive; ! = not confirmed by another sample. Unless noted, calls follow the shape of the dose curve; as a rule, active = well fitted curve in the direction sought with a large enough effect; inconclusive = small, poorly fitted or top-dose-only effect, or another doubt; inactive = no such curve, though single readings can be large; an effect the other way counts as inactive or inconclusive.

Cc1ccccc1-c1nc(CN2CCC(C(=O)NC3CC3)CC2)c(C)o1	Pf growth 48h inconclusive
Cc1ccc(CS/C(Nc2ccccc2C)=C(\C#N)C(=O)NCc2ccco2)c(C)c1	Shiga inhibitor 91, Cycloheximide cs 66, Pf growth 48h 2.3µM
CC1(C)CC(=O)C=C(Nc2ccc(Cl)c(Br)c2)C1	Pf growth 96h inconclusive
O=C(Nc1cccc(F)c1)N1CCC2(CC1)CCN(C(=O)c1cc(C(F)(F)F)cc(C(F)(F)F)c1)CC2	none (no result: Shiga inhibitor, Pf growth 96h, Cycloheximide cs, Pf growth 48h, NS1 function inh)
O=C(CSCc1ccc([N+](=O)[O-])cc1)Nc1ccc(S(=O)(=O)N2CCCCCC2)cc1	Pf growth 96h 10µM, Pf growth 48h inconclusive
Oc1csc(Cc2nc(-c3ccc(Br)cc3)cs2)n1	Shiga inhibitor 130, Cycloheximide cs 38 (no result: NS1 function inh)
COc1cc2ccccc2cc1C(=O)N/N=C/c1ccc2c(c1)OCO2	none (no result: FBPA Giardia inh)
N#C/C(=C/c1ccccc1[N+](=O)[O-])C(=O)NCc1ccco1	Pf growth 96h inconclusive
c1ccc(-c2nnc(SCCC3OCCCO3)o2)cc1	Shiga inhibitor 104.1, Cycloheximide cs 42.6
O=C(O)C1C2C=CC(C2)C1C(=O)OCc1ccccc1 (configuration not stated)	Pf growth 96h 9.3µM
Cc1ccc(NC(=O)c2ccc(OC(=O)COc3ccc(Cl)c(C)c3)cc2)cc1	Shiga inhibitor 96, Cycloheximide cs 49
COc1ccc(C2/C=C\CN(C(=O)c3ccccc3)[C@H](Cc3ccccc3)C(=O)N2Cc2ccc(F)cc2)cc1 (some centres not stated)	Pf growth 96h inconclusive, Pf growth 48h inconclusive
O=C(Nc1ccc(Cl)c(C(F)(F)F)c1)C1CCCN(S(=O)(=O)c2cnc[nH]2)C1 (configuration not stated)	Pf growth 96h 10µM, Pf growth 48h inconclusive
NC(=O)c1ccccc1NC(=O)CCc1ccccc1	Cycloheximide cs 28.5 (no result: Pf growth 48h)
COc1cc2c(cc1N/C=C(\C#N)c1nc(-c3ccc(F)cc3)cs1)oc1ccccc12	Pf growth 96h inconclusive, Pf growth 48h 9.3µM
O=[N+]([O-])c1ccc(/C=N/NC(=S)Nc2ccccc2)o1	Shiga inhibitor 48, Cycloheximide cs 23
C=CCC1(CC=C)CCCN1C(=O)C1CCC(=O)N(CCc2ccc(OC)cc2)C1 (configuration not stated)	Shiga inhibitor 78.2, Pf growth 96h inconclusive, Cycloheximide cs 53.1, Pf growth 48h inconclusive
O=C(Nc1ccc(Cl)c(Cl)c1)OCc1cnc(Cl)s1	Cycloheximide cs 20.1
CCC(C)OC(=O)n1ccc(C(=O)Nc2nccs2)n1 (configuration not stated)	Shiga inhibitor 68, Cycloheximide cs 32
COCCn1nnnc1C(c1cc2cc(C)ccc2[nH]c1=O)N1CCN(C2CCCCC2)CC1 (configuration not stated)	none (no result: Pf growth 96h)
CC(C)Cn1nnc2c(=O)oc3ccccc3c21	none
c1ccc(CN2CCOCCOCCOCCOCC2)cc1	none
COc1cccc(C2/C(=C(\O)c3ccc(OC)c(OC)c3)C(=O)C(=O)N2c2cc(C)on2)c1 (configuration not stated)	Pf growth 96h 5.2µM
COc1c(C)cc(C(=O)C2CCCN(C(=O)c3ccoc3)C2)cc1C (configuration not stated)	Pf growth 96h inconclusive
CCOC(=O)c1ccc(-c2ccc(C3Nc4ccccc4C(=O)N3O)o2)cc1 (configuration not stated)	Shiga inhibitor 145, FBPA Giardia inh inconclusive, Cycloheximide cs 33, Pf growth 48h inconclusive
COc1ccc(-n2ccc(-c3nn(-c4cccc(C(F)(F)F)c4)ccc3=O)n2)cc1	Pf growth 96h 3.29µM, Pf growth 48h 7.38µM
CCOc1ccc(S(=O)(=O)N2CCC(C(=O)NC3CCCC3)CC2)cc1	Pf growth 48h inconclusive (no result: FBPA Giardia inh)
CN(CC(=O)Nc1ccc2c(c1)OCO2)S(=O)(=O)c1cccs1	Shiga inhibitor 67, Pf growth 96h inconclusive, Cycloheximide cs 47
C=CCOC(=O)/C(=C/c1cccc2ccccc12)NC(=O)c1ccccc1	Shiga inhibitor 92, Pf growth 96h inconclusive, Cycloheximide cs 66
O=C(OCCOCCN=C1NS(=O)(=O)c2ccccc21)c1ccccc1Br	Pf growth 96h inconclusive
CC(C)C(=O)NC(c1ccc(N(C)C)cc1)c1c(O)ccc2ccccc12 (configuration not stated)	Pf growth 96h inconclusive, Pf growth 48h inconclusive
CN(C)C(CNC(=O)c1ccc2ccccc2c1)c1ccco1 (configuration not stated)	Shiga inhibitor 76.6, Cycloheximide cs 31.6 (no result: NS1 function inh)
CCC(NC(=O)c1cc(COc2cncc(Cl)c2)on1)c1ccncc1 (configuration not stated)	Pf growth 96h inconclusive
C=CCNCCCCOc1ccc(Br)cc1C	Pf growth 96h 9.3µM, FBPA Giardia inh inconclusive
O=C(O)CCCCn1ccc(=O)[nH]c1=O	none (no result: Shiga inhibitor, Pf growth 96h, FBPA Giardia inh, Cycloheximide cs, Pf growth 48h)
CCC(=O)Nc1ccc(-c2nnc(-c3ccccc3)o2)cc1	Cycloheximide cs 18
O=C(NC1CCCN(Cc2ccc(Cl)cc2)C1)c1c(F)cccc1F (configuration not stated)	Pf growth 96h inconclusive
C/C(=N\NC(=O)c1cccc2ccccc12)c1cccnc1	none
CCCCC(=O)Nc1ccc(NCc2ccc(C)s2)cc1	none
Cc1c(Cl)cccc1NC(=O)c1ncn[nH]1	none
O=C(Nc1ccccc1)c1cc2n(n1)C(C(F)(F)F)CC(C1CC1)N2 (configuration not stated)	Shiga inhibitor 58.5, Cycloheximide cs 36.3
O=C(O)c1cccc(Nc2ncnc3c2cnn3-c2ccccc2)c1	Shiga inhibitor 105.8, Cycloheximide cs 35.1 (no result: Pf growth 96h)
CCOC(=O)CCN1C(=O)[C@H]2[C@H]3[C@H](O)[C@H](O)C/C(=N/OCc4ccccc4)[C@@H]3CC[C@@H]2C1=O	none (no result: Shiga inhibitor, Pf growth 96h, Cycloheximide cs, Pf growth 48h, NS1 function inh)
COc1cccc(C(=O)CC(=O)C(=O)Nc2ccc(C)cc2Cl)c1	Shiga inhibitor 38, Cycloheximide cs 12
C/C(=N\NC(=O)c1cccc(Br)c1)c1cccnc1	Shiga inhibitor 51, Cycloheximide cs 23
COC(=O)C/C=C/C(C)C(OCc1cccc(Br)c1)C(C)C(OC)C1CCCCC1 (configuration not stated)	none (no result: Shiga inhibitor, Pf growth 96h, Cycloheximide cs, Pf growth 48h, NS1 function inh)
CC(=O)Nc1ccc(S(=O)(=O)N2CCSC2C(=O)O)cc1 (configuration not stated)	Pf growth 96h 12µM (no result: Pf growth 48h)
CC(C)NC(=O)[C@]1(C)CCC[C@@]2(C)C3CC[C@@]4(C)C[C@]3(CCC21)CC4=O (some centres not stated)	none (no result: Shiga inhibitor, FBPA Giardia inh, Cycloheximide cs, NS1 function inh)
OCCNC(=S)NC1CCCCC1	none
CCN(Cc1ccccc1)C(=O)C1CCN(S(=O)(=O)c2ccc3c(c2)OCCO3)CC1	Pf growth 96h 13.1µM, Pf growth 48h inconclusive (no result: FBPA Giardia inh)
O=C(CSc1nnc(NC(=O)c2ccccc2)s1)NC1CCCC1	Cycloheximide cs 17
CO/N=C(\c1nonc1N)N1CCN(c2ccc(Cl)cc2[N+](=O)[O-])CC1	Pf growth 96h inconclusive
CC(C)C1=C[C@@]23CC[C@@H]4[C@](C)(CCC[C@@]4(C)C(=O)O)[C@@H]2C[C@@H]1[C@@H](C(=O)O)[C@@H]3C(=O)O	none (no result: Shiga inhibitor, Pf growth 96h, FBPA Giardia inh, Cycloheximide cs, Pf growth 48h)
